Screens from PubChem.
LGR2 antag: inhibitors of bursicon-induced Drosophila LGR2 receptor cAMP signaling; HEK293 LGR2, CRE-luciferase, bursicon-stimulated, 4 h; inhibition, % at 9.99 µM; 380,000 compounds, 0.35% hits; AID 720647;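 active = drop in luminescence signal, shown as inhibition above about 50% in the replicate tests, limit read from the data, passing the limit was not always enough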;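 note: agonist challenge used bursicon conditioned medium at about half maximal strength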
EWS-Fli inh: blocks EWS/Fli oncoprotein-driven transcription; inhibition, % at 12.6 µM; A673 NR0B1-luciferase reporter, viability-normalised; 350,000 compounds, 0.67% hits; AID 651661;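 active = mean inhibition of at least 50% after viability correction, with every replicate also passing that limit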;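 note: firefly luciferase signal divided by Alamar Blue viability fluorescence both relative to DMSO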
PAX8 reporter: inhibitors of PAX8 transcriptional activity in RMG-I cells. 360,000 compounds, 1.2% hits. RMG-I TPO-luciferase reporter, SteadyGlo, 24 h. inhibition, % at 12.6 µM. AID 652154;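 active = mean replicate inhibition at least 60% with every replicate also reaching 60%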;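 note: luciferase light reporting Pax8 driven TPO promoter activity; plate controls were median of neutral control wells for no effect and mitoxantrone controls for full effect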
TWEAK Fn14 block: blocks TWEAK-Fn14 interaction in a reporter cell assay; TWEAK-stimulated Fn14 reporter cells, luciferase luminescence, 8 h; 360,000 compounds, 2% hits; inhibition, % at 10 µM; in the data active = inhibition above about 50%
EBV LMP1 NFkB: reduces LMP1-driven NF-kappaB luciferase signal; LMP1-induced NF-kappaB luciferase reporter cells, luminescence; inhibition, % at 12.5 µM; 350,000 compounds, 0.69% hits; AID 504558; in the data active = inhibition above about 41%;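 note: 0% = neutral control wells and 100% = reference inhibitor control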
TROY signal inh: TROY signaling inhibition | Q293 LMP1-TROYcd NF-kB luciferase reporter, 4 h | inhibition, % at 10 µM | 360,000 compounds, 0.98% hits | AID 1347056;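 active = compounds whose plate-normalised and pattern-corrected inhibition of the luciferase reporter signal at the single screening dose is 50% or more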
Starred values were filed as active, the others as inactive; ? = inconclusive; nt = no result shown. Sampled rows, rich in hits. Any-hit rate of the full collection: about 3.1%.

SMILES	LGR2 antag	EWS-Fli inh	PAX8 reporter	TWEAK Fn14 block	EBV LMP1 NFkB	TROY signal inh
Cc1ccc(NC(=S)Nc2ccc(C(C)C)cc2)cc1S(=O)(=O)N1CCCCCC1	nt	4	35	67*	13	17
CCOC(=O)c1[nH]c2c(c1C)C(=O)CC(c1ccc(OCC)c(OC)c1)C2 (stereo not drawn)	nt	nt	nt	-5	15	24
O=C(NC1CCCCC1)N1CCN(c2ccc(Cl)cc2)CC1	-1	nt	-12	-11	8	6
CC1CCCC(NC(=O)COC(=O)CCC(=O)c2cccs2)C1C (stereo not drawn)	11	1	-4	-2	57*	-14
COC(CN(C)C(C(=O)NC1CCCCC1)c1ccccc1)OC (stereo not drawn)	-2	-7	18	81*	3	-11
O=C(O)Cn1cnc2c(oc3ccccc32)c1=O	-16	-6	4	-15	-6	-6
CO[C@H]1CN(C)C(=O)c2cc(NS(=O)(=O)c3ccccc3)ccc2OC[C@H](C)N(Cc2cccnc2)C[C@H]1C	-8	4	10	nt	nt	nt
Cc1ccc(NC(=O)Nn2cnnc2)cc1Cl	6	nt	-5	9	3	3
Cc1ccc(S(=O)(=O)Nc2ccc3c(c2)C(=O)N([C@H](C)CO)C[C@H](C)[C@H](CN(C)C(=O)c2ccccc2)OCCCC[C@H](C)O3)cc1	-16	-6	96*	nt	nt	nt
C[C@@H]1CN([C@@H](C)CO)C(=O)Cc2cc(NC(=O)Nc3ccc(C(F)(F)F)cc3)ccc2O[C@@H]1CN(C)S(=O)(=O)c1cccs1	16	46	9	nt	nt	nt
COc1ccc2nc(C)cc(SCC(=O)NNC(=O)COc3ccccc3)c2c1	nt	nt	nt	19	3	9
CCn1c(C)cc(C(=O)COC(=O)c2ccccc2[N+](=O)[O-])c1C	nt	nt	nt	105*	87*	90*
C[C@H](CO)N1C[C@H](C)[C@@H](CN(C)C(=O)Nc2cccc3ccccc23)Oc2ccc(NC(=O)CCC(F)(F)F)cc2C1=O	0	-3	16	nt	nt	nt
N#Cc1cc2cc3c(cc2nc1SCC(=O)N1CCCC1)OCCO3	nt	nt	nt	36	-32	51*
C[C@H]1CCCCO[C@H](CN(C)CC2CCCCC2)[C@@H](C)CN([C@@H](C)CO)C(=O)c2cc(NC(=O)Nc3ccccc3)ccc2O1	14	0	69*	nt	nt	nt
NC(N)=NN=C(c1ccc(F)cc1)c1ccc(C(F)(F)F)cc1	?	44	95*	56*	-10	17
C[C@@H]1CCCCO[C@H](CN(C)C(=O)c2ccncc2)[C@H](C)CN([C@@H](C)CO)C(=O)c2cc(NS(C)(=O)=O)ccc2O1	9	-11	nt	nt	nt	nt
CCN(CC)c1ccc(/C=C/c2ccc3ccc(OC)cc3[n+]2CC)cc1	39	57*	83*	63*	35	45
CCOc1ccc2nc(NC(=O)CSCC(=O)Nc3cc(C)on3)sc2c1	-16	60*	-35	-14	-11	-29
Cc1ccc(C(=O)n2nc(-c3cccnc3)nc2N)cc1	-15	nt	nt	22	6	64*
CCC(CO)Oc1cc(NCc2ccccc2)c2ncn(C(C)C)c2c1 (stereo not drawn)	10	1	-2	-3	10	-32
O=C1C(C=NCc2ccco2)=C(O)c2ccccc21	nt	nt	nt	38	-22	59*
CCOC(=O)c1[nH]c2c(c1C)C(=O)CC(c1ccc(F)cc1)C2 (stereo not drawn)	-18	63*	44	-21	13	16
Cc1ccc(/C(N)=N/OC(=O)c2ccco2)cc1	nt	nt	-40	36	-2	-23
O=C(Nc1sc2c(c1C(=O)O)CCC2)c1ccccc1	nt	nt	13	36	-2	-34
SMILES	LGR2 antag	EWS-Fli inh	PAX8 reporter	TWEAK Fn14 block	EBV LMP1 NFkB	TROY signal inh
CC(C)CC#Cc1ccc([C@@H]2[C@H]3CN(C(=O)Nc4ccccc4)CCCCN3[C@H]2CO)cc1	9	4	74*	nt	nt	nt
Nc1cccc2c1C(=O)N(CCOc1ccccc1F)C2=O	?	25	-64	59*	-12	19
Cc1nnc(NC(=O)c2ccc3c(c2)OCO3)s1	4	-77	-110	1	-13	-39
COCC(=O)Nc1ccc2c(c1)[C@H]1C[C@H](CC(=O)NCc3ccc(Cl)cc3)O[C@@H](CO)[C@H]1O2	-5	-5	8	nt	nt	nt
Cc1ccc(S(=O)(=O)N[C@H]2CC[C@@H](CC(=O)N3CCN(c4ccccc4)CC3)O[C@@H]2CO)cc1	0	-4	5	nt	nt	nt
O=C(N/N=C/c1ccc(O)cc1)c1[nH]c2ccc(Br)cc2c1-c1ccccc1	-9	49	96*	45	15	15
CC(NC(=O)CCOc1ccccc1)c1ccccc1 (stereo not drawn)	nt	nt	nt	-9	74*	-17
O=C(NC(=S)Nc1ccc(F)cc1)c1ccc2c(c1)OCCO2	-38	-19	-167	42	-42	45
COCC(=O)N(C)C[C@H]1Oc2ncc(C#CC(C)(C)O)cc2C(=O)N([C@H](C)CO)C[C@@H]1C	2	-1	-4	nt	nt	nt
O=C(O)CSc1cc(NS(=O)(=O)c2cccc([N+](=O)[O-])c2)c2ccccc2c1O	?	-6	29	91*	27	62*
COc1ccc(NC(=O)Nc2ccc3c(c2)C(=O)N([C@H](C)CO)C[C@H](C)[C@@H](CN(C)C(=O)c2ccccc2)OCCCC[C@@H](C)O3)cc1	7	-1	-4	nt	nt	nt
Oc1ccccc1N=Nc1ccccc1O	-53	-10	15	-29	67*	-29
O=C(Nc1cccc(-c2csc(Nc3cccc(C(F)(F)F)c3)n2)c1)c1ccccc1	6	0	?	43	-26	-3
O=C(Nc1ccc2c(c1)OCO2)c1ccc(Br)c(S(=O)(=O)N2CCCC2)c1	nt	nt	-8	38	10	9
CCOC(=O)c1cc([N+](=O)[O-])cc([N+](=O)[O-])c1Sc1ncnc2nc[nH]c12	-9	44	25	0	-5	-13
COc1ccc(-c2[nH]ncc2CNC(C)c2cn(C)nc2C)c(F)c1 (stereo not drawn)	30	12	-6	65*	-2	-16
Cc1ccc(NC(=O)c2ccc3c(c2)OCCO3)nc1	49	35	-9	62*	50*	29
Fc1cccc(CN2C[C@@H]3N[C@H](C2)[C@@H]3c2ccc(-c3cccc(F)c3)cc2)c1	17	-1	94*	nt	nt	nt
